pPAFAH FP inh = inhibitors of human plasma PAF acetylhydrolase (pPAFAH); Q13093; recombinant pPAFAH, FP-rhodamine probe fluorescence polarization; inhibition, % at 3.39 µM; actives 1.5% (n = 330,000); AID 463082;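 active = inhibition above the mean inhibition across the screen plus 3 SD, cut at about 25% in these data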;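 also: inhibitors block binding of the rhodamine activity-based probe so polarization drops; 0% = enzyme with DMSO and 100% = wells lacking pPAFAH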
PP1 inh = blocks human PP1-alpha phosphatase, a PP5 counter-screen; actives 0.9% (n = 320,000); purified PP1alpha, OMFP fluorescence; inhibition, % at 6.7 µM; P62136; AID 2235;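 active = inhibition above the mean inhibition of all tested compounds plus 3 SD, computed separately for each screening campaign, cut at about 15% in these data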
Target sequence (P62136 whole entry, looked up): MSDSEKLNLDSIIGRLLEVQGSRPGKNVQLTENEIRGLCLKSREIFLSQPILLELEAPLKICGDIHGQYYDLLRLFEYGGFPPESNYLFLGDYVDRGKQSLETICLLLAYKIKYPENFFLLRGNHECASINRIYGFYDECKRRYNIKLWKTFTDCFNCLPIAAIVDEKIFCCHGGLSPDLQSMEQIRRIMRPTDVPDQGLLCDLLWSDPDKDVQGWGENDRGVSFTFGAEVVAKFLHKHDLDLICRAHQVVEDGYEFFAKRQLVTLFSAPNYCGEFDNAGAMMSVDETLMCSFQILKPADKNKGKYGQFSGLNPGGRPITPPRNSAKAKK
PP5 inh = blocks human protein phosphatase 5 activity; inhibition, % at 6.7 µM; actives 0.18% (n = 320,000); purified PP5c, OMFP substrate fluorescence; AID 1987;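 active = inhibition above the campaign's mean inhibition across all tested compounds plus 3 SD, cut at about 9.5% in these data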;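 also: 0% = DMSO only and 100% = 100 µM cantharidin control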
PAFAH2 inh = inhibitors of human PAFAH2; AID 492956; recombinant PAFAH2, FP-rhodamine activity probe, fluorescence polarization; actives 0.99% (n = 340,000); inhibition, % at 3.39 µM;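 active = inhibition above the mean over all tested compounds plus 3 SD, cut at about 30% in these data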;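 also: inhibitors block probe labeling of enzyme so polarization drops; 0% = enzyme with DMSO and 100% = wells lacking PAFAH2 protein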
PAFAH1B3 FP inh = blocks human PAF acetylhydrolase 1B catalytic subunit 3; Q15102; recombinant PAFAH1B3, FP-rhodamine probe, fluorescence polarization; inhibition, % at 3.39 µM; actives 0.28% (n = 340,000); AID 492972;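 active = inhibition above the screen-wide average of all tested compounds plus 3 SD, cut at about 25% in these data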;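 also: 0% = enzyme with DMSO only and 100% = wells lacking PAFAH1B3 protein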
Target sequence (Q15102 whole entry, looked up): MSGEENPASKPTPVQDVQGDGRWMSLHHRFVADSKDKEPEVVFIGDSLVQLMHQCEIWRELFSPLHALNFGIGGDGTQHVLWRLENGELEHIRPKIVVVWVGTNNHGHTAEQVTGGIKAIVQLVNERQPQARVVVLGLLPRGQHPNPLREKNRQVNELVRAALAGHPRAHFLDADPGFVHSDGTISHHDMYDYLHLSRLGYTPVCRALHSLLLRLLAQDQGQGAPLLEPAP
PAFAH1B2 inh = inhibitors of human PAFAH1B2. P68402. recombinant PAFAH1B2, FP-rhodamine activity probe, fluorescence polarization. inhibition, % at 3.39 µM. actives 1.2% (n = 340,000);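 active = inhibition above the mean of all tested compounds plus 3 SD, cut at about 24% in these data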;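 also: 0% = enzyme with DMSO and 100% = wells lacking PAFAH1B2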
PAFAH2 confirm = confirmation of human PAFAH2 inhibitors. actives 65% (n = 2,300). recombinant PAFAH2, FP-rhodamine activity probe, fluorescence polarization. inhibition, % at 3.39 µM. shares compounds with PAFAH2 inh;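 active = mean inhibition over three repeats above a set limit taken from the earlier primary screen, cut at about 30% in these data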;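 also: inhibitor blocks binding of rhodamine activity probe so polarization falls; 0% = enzyme with DMSO and 100% = wells lacking PAFAH2 protein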
An asterisk follows results filed as active; . = no result shown. Rows were chosen to be rich in hits. Some 3.4% of all compounds tested hit in one or more screens of this group.

SMILES | pPAFAH FP inh | PP1 inh | PP5 inh | PAFAH2 inh | PAFAH1B3 FP inh | PAFAH1B2 inh | PAFAH2 confirm
COc1ccc(OC)c(Nc2nc(NCc3ccco3)nc(N)c2[N+](=O)[O-])c1 | 3.9 | 7.3 | -0.1 | . | . | . | .
N/C(Cc1ccc([N+](=O)[O-])cc1)=N\OC(=O)c1ccccc1F | 2.3 | 1.8 | -0.5 | 38.0* | 14.8 | -2.0 | 23.0
Cc1cccc(C(=O)OCC(=O)Nc2ccc(N3CCCCC3)cc2)c1O | 0.9 | -0.1 | -0.2 | 7.5 | 0.6 | 4.9 | .
Cc1ccc(N2CCN(C(=O)CNS(=O)(=O)c3ccc(Br)s3)CC2C)cc1 (stereo unspecified) | 2.9 | 7.4 | 5.5 | 35.9* | 5.1 | 11.5 | 23.7
O=C(Nc1cccc(Cl)c1)c1cc(N=Nc2ccc([N+](=O)[O-])cc2Cl)ccc1O | 22.2 | -5.1 | -5.5 | 32.7* | 23.0 | 17.8 | 4.2
O=C(NC(=S)Nc1cc(S(=O)(=O)N2CCOCC2)ccc1O)c1ccco1 | 6.7 | -0.8 | 0.2 | 43.9* | 11.7 | 4.1 | 31.7*
O=C(COC(=O)CC1CCCC1)Nc1ccccc1[N+](=O)[O-] | 15.2 | -2.5 | 1.1 | 56.7* | 2.0 | -1.8 | 51.1*
O=C(OCc1nnc(-c2ccccc2)o1)c1ccco1 | -2.3 | -2.0 | 1.1 | 45.3* | -1.2 | 2.0 | 41.9*
O=C(OCc1ccccc1)c1ccc(NCc2cc(O)ccc2O)cc1 | . | . | . | 71.7* | 14.4 | 2.0 | 56.7*
O=C(OCc1nnc(-c2cccs2)o1)c1cccnc1Cl | 2.0 | 2.1 | 0.5 | 8.9 | 3.6 | 1.3 | .
CC1CCC(NC(=O)CN2CCCN(Cc3ccc(F)cc3Cl)C2=O)CC1 (stereo unspecified) | 2.1 | -1.1 | 1.1 | 6.5 | -4.2 | 9.3 | .
Cc1ccc(S(=O)(=O)N(C)C)cc1NC(=O)c1c(-c2c(F)cccc2Cl)noc1C | -4.7 | -3.9 | -0.5 | -7.4 | 9.5 | 0.2 | .
Cc1ccc(S(=O)(=O)NCc2n[nH]c(=S)n2C)cc1 | 1.8 | 0.4 | 2.2 | 8.0 | 0.3 | 5.0 | .
COc1ccccc1NC(=O)Cn1c(CCC(=O)O)ccc1-c1ccccc1 | 5.9 | -3.9 | 4.7 | 1.2 | 4.2 | 3.4 | .
NC(=O)c1ccc(NC(=O)COC(=O)CC2CC3CCC2C3)cc1 (stereo unspecified) | 5.1 | . | . | -3.4 | 9.6 | 6.1 | .
COc1ccc(C(=O)O/N=C(\N)Cc2cccs2)cc1OC | 12.7 | -3.7 | -1.6 | 78.5* | 6.2 | 1.6 | 76.3*
CC(O)CN=c1cc(-c2ccccc2)oc2ccc(Cl)cc12 (stereo unspecified) | 7.6 | -0.3 | -1.3 | -2.7 | 8.2 | -10.6 | .
CCOC(=O)c1ccccc1NC(=O)COC(=O)CC1CCCCC1 | 1.7 | -1.1 | -0.4 | 0.9 | 1.6 | -1.0 | .
COc1ccc(CCN(C)C(=O)c2cccc(S(=O)(=O)NCc3ccccc3)c2)cc1OC | -2.6 | -0.7 | 1.3 | -4.2 | 12.3 | -5.2 | .
COc1ccc2oc(C(=O)OCC(=O)Nc3ccccc3)c(C)c2c1 | 9.9 | -3.4 | 0.3 | 61.4* | 7.5 | 0.4 | 51.9*
O=C(COC(=O)c1ccc(OC(F)F)cc1)NCc1cccs1 | 16.8 | . | . | 55.7* | 7.2 | 3.8 | 28.9
O=C(c1cccc(S(=O)(=O)NCc2ccccc2)c1)N1CCCCC1 | 0.8 | 1.3 | 1.5 | -3.0 | 5.6 | 7.8 | .
O=C(COC(=O)c1cccc2c1C(=O)c1ccccc1C2=O)NC1CCCCC1 | 21.3 | -0.7 | 3.3 | 20.3 | -1.7 | 3.0 | .
Cc1cc(NC(=O)NC(C(F)(F)F)C(F)(F)F)no1 | 7.3 | -4.2 | 0.9 | -8.4 | -3.3 | 1.7 | .
COc1ccc(C(=O)C2CCCN(Cc3ccc4nonc4c3)C2)c(OC)c1 (stereo unspecified) | -0.1 | -2.1 | 0.8 | 6.2 | -1.2 | 4.0 | .
SMILES | pPAFAH FP inh | PP1 inh | PP5 inh | PAFAH2 inh | PAFAH1B3 FP inh | PAFAH1B2 inh | PAFAH2 confirm
COC(=O)c1cc(S(=O)(=O)N2CCC(C)CC2)ccc1F | 0.3 | -1.3 | 0.7 | -9.3 | 5.9 | 19.5 | .
O=[N+]([O-])c1cccc(C(=Nc2cccc(Cl)c2)NO)c1 | 0.4 | -3.8 | 1.8 | 1.9 | 10.4 | 5.5 | .
Cc1ccc(Nc2nc(N)nc(CSC(=S)N3CCOCC3)n2)c(C)c1 | 1.8 | -2.9 | 3.0 | 45.7* | -4.2 | 0.0 | 41.6*
O=C(OCc1cn(-c2ccc(Cl)cc2)nn1)c1ccccc1 | 10.1 | -0.7 | -2.0 | 69.4* | 4.0 | 5.0 | 69.4*
O=C(Cn1nc2ccccc2n1)N/N=C/c1cc(Cl)cc([N+](=O)[O-])c1O | . | . | . | 30.1* | 3.5 | 8.6 | 15.0
CC(C)CSC1=NSC2=NC(=O)/C(=C\c3coc4ccccc4c3=O)C(=N)N12 | 9.8 | 1.2 | -16.1 | 36.1* | 20.9 | 23.2 | 22.3
Cc1c(Cl)cnc(NC(=O)COC(=O)c2ccc3ncsc3c2)c1Cl | 4.9 | 4.3 | 3.6 | 47.3* | 4.5 | 4.5 | 36.4*
O=C(CSc1nc(=O)n2ccccc2n1)NCc1ccccc1 | 0.9 | -7.3 | 1.2 | 0.1 | -3.8 | 1.1 | .
Cc1ccccc1/C=C1\SC(=S)N(/N=C/c2cc([N+](=O)[O-])ccc2O)C1=O | 7.5 | 2.1 | 1.9 | 31.9* | 5.3 | 13.4 | 15.7
CCN1CCN(c2ccc(S(=O)(=O)N3CCOCC3)cc2NC(=O)C(C)Oc2ccc(Cl)cc2)CC1 (stereo unspecified) | 22.5 | -4.4 | -1.2 | 2.8 | 2.1 | 0.7 | .
CCOC(=O)c1ccc(N2CCN(C(C)=O)CC2)c(NC(=O)c2cccnc2)c1 | -0.1 | 0.0 | -0.5 | -2.5 | 1.0 | 1.4 | .
CC(=O)N(c1nc(CCl)cs1)c1cccc(C)c1C | 2.0 | -1.8 | -3.3 | -0.3 | -5.2 | 8.8 | .
Cn1c(=O)c2c(ncn2CC(=O)Nc2cc(S(=O)(=O)N3CCCCC3)ccc2O)n(C)c1=O | -2.9 | . | . | 32.2* | 3.4 | 1.2 | 21.1
N#CC1=C(N)Oc2cc(N)ccc2C1c1ccc(F)cc1 (stereo unspecified) | 10.7 | 2.0 | 2.6 | -1.2 | 4.9 | 4.7 | .
CC(C)CC(=O)Nc1cccc(-c2nc3ccccc3[nH]2)c1 | 1.4 | -0.9 | 1.3 | -2.4 | 3.5 | 2.4 | .
O=C(NC1CCCCC1)C(c1ccncc1)N(Cc1ccc2c(c1)OCO2)C(=O)c1cnsn1 (stereo unspecified) | -1.9 | -2.2 | 2.5 | 33.3* | -0.1 | 6.9 | 17.9
COc1ccc(C(=O)OCC2CC(c3ccccc3)=NO2)cc1OC (stereo unspecified) | 4.5 | -2.0 | -1.4 | 68.2* | -3.5 | 2.6 | 60.1*
CNc1ccc(C(=O)OCC(=O)Nc2ccnn2C(C)C)cc1[N+](=O)[O-] | 1.6 | -0.3 | 1.1 | 59.8* | 2.9 | 4.0 | 45.6*
CC(C)(C)S(=O)(=O)c1cnc2c(S(=O)(=O)c3ccccc3)cnn2c1N | 5.4 | -4.1 | -0.4 | 29.7* | 1.4 | -1.6 | -0.1
Cc1nc(SCC(=O)N(CC(C)C)C2CCS(=O)(=O)C2)c(C#N)c(C)c1C (stereo unspecified) | . | . | . | -0.3 | 11.4 | -1.7 | .
Cc1cccn2c(=O)nc(SCC(=O)c3ccc(Cl)cc3)nc12 | 7.8 | -1.7 | -0.2 | 7.3 | 3.9 | 11.3 | .
